According to the supplement of paper PMC11732987, “Enantioselective OTUD7B fragment discovery through chemoproteomics screening and high-throughput optimisation” (Communications Chemistry, 2025):

Legend:
Experiment in all cases: log2 ratio of Biotin-Ahx-Ub-VS probe labelling (fragment/DMSO); higher = less target engagement (more negative = stronger competition), active = hit call of the paper (q ≤ 0.05, log2 ratio ≤ -1)
Settings in all cases: compound concentration: 200 uM; treatment time: 3 h
[1] = target: USP34 (UniProt Q70CQ2)
Procedure, shortened: (§1)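 Average log2 ratios of fragment over vehicle were obtained by unpaired t-test from global-median-normalised Spectronaut label-free quantities. Proteins with ≥2 unique peptides were included. HEK293T lysate (495 µg per sample) was treated in triplicate with fragment at 200 µM or vehicle for 3 h, then with Biotin-Ahx-Ub-VS at 0.5 µM final for 1 h, and labelled DUBs were NeutrAvidin-enriched and run by diaPASEF LC-MS/MS.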

[2] = target: T1, USP36 (UniProt Q9P275)
T1 sequence (whole entry): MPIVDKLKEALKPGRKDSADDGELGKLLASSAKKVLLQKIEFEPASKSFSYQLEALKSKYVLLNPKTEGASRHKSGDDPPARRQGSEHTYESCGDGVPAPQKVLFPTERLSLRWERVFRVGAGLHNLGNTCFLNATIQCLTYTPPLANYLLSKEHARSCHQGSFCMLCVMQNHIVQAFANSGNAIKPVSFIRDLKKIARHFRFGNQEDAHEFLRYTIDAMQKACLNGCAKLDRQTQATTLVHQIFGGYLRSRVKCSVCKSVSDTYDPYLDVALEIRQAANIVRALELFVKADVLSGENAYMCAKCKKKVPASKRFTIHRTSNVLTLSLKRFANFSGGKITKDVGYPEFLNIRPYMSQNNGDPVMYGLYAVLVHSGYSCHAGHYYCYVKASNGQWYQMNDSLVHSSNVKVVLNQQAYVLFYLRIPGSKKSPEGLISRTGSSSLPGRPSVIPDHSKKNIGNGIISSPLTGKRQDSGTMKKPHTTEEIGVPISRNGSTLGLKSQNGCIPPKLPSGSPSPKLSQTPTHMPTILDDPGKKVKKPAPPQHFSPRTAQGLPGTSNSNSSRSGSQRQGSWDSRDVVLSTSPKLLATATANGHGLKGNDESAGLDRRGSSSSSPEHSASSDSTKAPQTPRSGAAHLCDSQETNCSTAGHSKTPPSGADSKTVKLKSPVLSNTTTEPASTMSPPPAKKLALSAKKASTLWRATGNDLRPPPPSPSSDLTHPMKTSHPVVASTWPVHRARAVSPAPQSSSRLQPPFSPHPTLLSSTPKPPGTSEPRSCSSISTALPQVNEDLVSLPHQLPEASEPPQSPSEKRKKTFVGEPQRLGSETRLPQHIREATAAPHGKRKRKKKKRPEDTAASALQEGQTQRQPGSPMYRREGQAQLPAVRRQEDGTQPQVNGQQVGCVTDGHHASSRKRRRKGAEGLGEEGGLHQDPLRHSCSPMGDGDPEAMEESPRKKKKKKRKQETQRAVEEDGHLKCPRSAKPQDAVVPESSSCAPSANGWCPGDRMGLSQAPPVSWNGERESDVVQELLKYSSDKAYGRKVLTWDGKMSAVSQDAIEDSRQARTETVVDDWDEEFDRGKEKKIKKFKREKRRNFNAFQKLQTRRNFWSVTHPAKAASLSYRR
Procedure, shortened: as §1

[3] = target: T2, USP38 (UniProt Q8NB14)
T2 sequence (whole entry): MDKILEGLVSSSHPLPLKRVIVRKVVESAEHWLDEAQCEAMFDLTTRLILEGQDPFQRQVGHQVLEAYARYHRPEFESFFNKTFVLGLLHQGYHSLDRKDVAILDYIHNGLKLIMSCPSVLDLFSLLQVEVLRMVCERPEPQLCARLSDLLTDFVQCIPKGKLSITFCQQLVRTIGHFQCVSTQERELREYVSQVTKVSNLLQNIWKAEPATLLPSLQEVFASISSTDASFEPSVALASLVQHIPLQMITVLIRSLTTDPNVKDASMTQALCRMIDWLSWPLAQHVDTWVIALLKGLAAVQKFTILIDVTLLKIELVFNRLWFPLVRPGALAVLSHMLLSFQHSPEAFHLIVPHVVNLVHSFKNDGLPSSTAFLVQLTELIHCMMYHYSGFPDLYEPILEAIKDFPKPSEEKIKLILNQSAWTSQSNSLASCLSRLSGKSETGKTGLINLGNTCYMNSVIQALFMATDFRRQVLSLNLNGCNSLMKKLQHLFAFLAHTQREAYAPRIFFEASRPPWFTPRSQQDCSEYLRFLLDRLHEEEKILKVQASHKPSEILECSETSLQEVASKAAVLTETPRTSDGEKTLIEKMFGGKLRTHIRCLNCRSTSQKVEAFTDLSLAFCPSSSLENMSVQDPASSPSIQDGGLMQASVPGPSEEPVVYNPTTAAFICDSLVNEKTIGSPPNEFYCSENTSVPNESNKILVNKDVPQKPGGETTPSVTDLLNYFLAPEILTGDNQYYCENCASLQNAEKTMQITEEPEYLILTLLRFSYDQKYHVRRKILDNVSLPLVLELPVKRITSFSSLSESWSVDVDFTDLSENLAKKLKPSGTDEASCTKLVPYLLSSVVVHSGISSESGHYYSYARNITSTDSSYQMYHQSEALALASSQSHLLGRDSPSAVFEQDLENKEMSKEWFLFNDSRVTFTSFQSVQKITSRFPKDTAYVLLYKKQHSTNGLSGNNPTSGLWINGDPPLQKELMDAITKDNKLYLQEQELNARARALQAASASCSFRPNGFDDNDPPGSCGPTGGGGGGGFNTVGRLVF
Procedure, shortened: as §1

[4] = target: T3, USP39 (UniProt Q53GS9)
T3 sequence (whole entry): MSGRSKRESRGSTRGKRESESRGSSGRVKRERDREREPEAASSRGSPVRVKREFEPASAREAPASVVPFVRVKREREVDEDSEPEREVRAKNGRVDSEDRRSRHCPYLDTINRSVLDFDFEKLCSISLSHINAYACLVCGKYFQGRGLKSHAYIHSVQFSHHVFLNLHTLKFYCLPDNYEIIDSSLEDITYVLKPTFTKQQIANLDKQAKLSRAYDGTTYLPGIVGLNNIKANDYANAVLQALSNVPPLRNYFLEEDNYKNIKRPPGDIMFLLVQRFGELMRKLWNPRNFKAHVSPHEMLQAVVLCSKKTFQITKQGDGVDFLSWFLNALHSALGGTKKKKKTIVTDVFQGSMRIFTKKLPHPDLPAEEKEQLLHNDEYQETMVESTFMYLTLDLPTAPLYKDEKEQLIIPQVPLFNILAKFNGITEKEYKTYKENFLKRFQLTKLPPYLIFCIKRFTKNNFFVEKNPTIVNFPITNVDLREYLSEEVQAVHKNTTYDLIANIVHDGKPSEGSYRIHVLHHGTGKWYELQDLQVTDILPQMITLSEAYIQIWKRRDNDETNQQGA
Procedure, shortened: as §1

[5] = target: T4, USP4 (UniProt Q13107)
T4 sequence (whole entry): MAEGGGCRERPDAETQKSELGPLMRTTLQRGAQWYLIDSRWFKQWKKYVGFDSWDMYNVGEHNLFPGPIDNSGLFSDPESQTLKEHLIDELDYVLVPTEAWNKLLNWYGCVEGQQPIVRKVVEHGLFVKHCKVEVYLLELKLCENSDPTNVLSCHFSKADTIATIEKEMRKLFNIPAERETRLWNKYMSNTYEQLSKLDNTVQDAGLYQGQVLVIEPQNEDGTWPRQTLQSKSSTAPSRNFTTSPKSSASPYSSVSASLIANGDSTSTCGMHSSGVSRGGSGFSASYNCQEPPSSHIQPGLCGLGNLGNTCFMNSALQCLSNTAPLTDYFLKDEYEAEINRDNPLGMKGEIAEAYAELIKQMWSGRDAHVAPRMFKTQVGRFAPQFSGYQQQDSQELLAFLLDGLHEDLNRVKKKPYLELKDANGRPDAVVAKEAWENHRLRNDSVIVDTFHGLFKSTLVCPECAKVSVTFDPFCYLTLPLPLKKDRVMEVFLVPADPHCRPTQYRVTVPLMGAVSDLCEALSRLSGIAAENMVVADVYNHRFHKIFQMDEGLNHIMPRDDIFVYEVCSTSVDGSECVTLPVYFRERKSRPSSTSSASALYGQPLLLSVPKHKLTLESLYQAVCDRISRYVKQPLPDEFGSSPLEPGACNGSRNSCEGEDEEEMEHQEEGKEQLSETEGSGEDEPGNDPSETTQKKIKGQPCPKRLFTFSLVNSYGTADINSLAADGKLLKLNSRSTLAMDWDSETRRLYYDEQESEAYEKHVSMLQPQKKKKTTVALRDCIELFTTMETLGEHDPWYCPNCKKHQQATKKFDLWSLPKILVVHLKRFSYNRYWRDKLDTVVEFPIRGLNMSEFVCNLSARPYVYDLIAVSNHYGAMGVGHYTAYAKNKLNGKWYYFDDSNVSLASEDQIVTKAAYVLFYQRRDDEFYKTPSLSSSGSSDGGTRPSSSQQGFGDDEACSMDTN
Procedure, shortened: as §1

Measured: log2 ratio of Biotin-Ahx-Ub-VS probe labelling

USP34, sequence (Q70CQ2 whole entry, the tested form may be a part): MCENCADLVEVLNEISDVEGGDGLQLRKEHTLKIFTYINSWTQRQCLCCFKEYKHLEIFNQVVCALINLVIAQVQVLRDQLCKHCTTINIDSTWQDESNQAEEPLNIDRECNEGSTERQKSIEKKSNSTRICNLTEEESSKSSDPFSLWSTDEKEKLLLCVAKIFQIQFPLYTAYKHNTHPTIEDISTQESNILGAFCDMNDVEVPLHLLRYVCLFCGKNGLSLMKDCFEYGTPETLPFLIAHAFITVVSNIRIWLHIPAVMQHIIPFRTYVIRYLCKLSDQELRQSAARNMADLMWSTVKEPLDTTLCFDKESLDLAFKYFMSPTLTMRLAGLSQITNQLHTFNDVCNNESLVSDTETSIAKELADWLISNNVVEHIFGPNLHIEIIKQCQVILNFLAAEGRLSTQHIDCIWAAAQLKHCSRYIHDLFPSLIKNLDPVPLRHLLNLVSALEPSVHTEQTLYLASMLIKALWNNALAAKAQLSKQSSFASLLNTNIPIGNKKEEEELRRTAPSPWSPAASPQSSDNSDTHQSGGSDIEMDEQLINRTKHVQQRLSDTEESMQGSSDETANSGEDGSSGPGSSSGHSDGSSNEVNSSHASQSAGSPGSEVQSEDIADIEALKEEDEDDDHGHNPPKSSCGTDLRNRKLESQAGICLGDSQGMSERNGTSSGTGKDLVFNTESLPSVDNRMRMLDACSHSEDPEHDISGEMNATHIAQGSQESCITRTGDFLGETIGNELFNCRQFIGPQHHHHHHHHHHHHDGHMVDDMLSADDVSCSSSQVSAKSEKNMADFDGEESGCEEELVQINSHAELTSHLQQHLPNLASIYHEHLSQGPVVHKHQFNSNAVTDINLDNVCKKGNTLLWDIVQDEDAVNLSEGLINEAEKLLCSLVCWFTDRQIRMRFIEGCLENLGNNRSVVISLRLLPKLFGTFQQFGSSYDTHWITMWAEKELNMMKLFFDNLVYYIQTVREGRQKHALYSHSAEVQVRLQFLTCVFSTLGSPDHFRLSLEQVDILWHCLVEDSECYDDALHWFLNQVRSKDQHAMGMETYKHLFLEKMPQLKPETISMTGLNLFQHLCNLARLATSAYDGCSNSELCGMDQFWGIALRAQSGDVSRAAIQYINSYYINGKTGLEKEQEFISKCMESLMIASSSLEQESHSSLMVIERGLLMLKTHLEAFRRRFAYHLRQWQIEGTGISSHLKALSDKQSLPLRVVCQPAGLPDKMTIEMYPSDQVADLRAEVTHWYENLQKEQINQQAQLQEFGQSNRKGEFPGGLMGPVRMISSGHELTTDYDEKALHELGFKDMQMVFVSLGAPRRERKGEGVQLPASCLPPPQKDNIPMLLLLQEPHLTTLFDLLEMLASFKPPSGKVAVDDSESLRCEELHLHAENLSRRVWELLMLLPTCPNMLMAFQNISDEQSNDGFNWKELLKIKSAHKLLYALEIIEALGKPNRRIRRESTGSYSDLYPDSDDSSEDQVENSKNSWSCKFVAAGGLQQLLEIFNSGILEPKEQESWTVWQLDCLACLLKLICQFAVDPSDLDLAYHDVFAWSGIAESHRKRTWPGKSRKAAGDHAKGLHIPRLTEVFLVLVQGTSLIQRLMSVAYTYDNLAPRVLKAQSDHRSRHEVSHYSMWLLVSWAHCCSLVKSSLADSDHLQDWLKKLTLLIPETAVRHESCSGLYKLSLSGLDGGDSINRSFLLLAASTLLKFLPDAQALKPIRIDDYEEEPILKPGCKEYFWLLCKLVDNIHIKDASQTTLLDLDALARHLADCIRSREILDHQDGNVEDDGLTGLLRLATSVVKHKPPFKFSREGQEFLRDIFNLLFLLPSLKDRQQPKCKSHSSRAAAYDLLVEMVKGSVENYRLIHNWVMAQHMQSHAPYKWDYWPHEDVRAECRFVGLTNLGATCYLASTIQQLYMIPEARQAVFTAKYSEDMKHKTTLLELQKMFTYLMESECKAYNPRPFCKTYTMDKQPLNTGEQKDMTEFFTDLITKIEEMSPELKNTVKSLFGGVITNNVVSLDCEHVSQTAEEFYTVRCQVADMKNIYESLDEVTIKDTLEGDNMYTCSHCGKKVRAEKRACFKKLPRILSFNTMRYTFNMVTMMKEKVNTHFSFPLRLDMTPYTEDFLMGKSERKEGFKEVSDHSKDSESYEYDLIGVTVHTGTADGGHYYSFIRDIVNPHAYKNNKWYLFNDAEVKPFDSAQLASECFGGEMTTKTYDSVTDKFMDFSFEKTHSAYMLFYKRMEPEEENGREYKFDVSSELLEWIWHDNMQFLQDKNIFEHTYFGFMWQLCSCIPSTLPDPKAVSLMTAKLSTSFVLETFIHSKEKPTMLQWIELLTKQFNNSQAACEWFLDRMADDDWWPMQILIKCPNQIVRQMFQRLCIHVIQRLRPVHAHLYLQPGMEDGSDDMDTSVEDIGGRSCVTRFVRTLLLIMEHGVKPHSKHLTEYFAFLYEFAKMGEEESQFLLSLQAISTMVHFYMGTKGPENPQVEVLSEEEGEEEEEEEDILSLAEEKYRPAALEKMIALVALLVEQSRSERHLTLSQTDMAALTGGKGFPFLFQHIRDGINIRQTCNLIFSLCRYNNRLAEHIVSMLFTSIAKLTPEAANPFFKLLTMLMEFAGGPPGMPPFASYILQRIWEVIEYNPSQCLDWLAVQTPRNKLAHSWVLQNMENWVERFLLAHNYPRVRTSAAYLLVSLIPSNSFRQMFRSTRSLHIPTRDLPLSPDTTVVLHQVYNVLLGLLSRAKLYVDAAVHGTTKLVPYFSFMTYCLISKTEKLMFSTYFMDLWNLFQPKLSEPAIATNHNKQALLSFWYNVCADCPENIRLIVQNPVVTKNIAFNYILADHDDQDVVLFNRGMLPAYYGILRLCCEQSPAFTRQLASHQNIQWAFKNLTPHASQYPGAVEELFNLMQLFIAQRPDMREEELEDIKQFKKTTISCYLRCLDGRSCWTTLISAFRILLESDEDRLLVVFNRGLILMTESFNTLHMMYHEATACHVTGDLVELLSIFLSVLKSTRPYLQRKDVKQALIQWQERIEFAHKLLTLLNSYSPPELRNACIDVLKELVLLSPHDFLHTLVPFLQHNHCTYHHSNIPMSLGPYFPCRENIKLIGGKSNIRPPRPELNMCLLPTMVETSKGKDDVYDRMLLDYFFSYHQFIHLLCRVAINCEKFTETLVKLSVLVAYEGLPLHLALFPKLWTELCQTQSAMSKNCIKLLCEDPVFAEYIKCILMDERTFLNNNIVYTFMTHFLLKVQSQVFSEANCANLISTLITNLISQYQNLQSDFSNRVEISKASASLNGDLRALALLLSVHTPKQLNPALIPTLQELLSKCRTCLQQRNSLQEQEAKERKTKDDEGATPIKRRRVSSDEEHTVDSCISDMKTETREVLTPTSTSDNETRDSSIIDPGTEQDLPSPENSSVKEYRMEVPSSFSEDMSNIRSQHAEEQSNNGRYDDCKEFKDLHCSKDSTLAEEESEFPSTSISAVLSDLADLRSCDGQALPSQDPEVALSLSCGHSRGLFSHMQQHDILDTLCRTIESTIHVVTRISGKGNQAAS

O=C(CCl)N1CCC(C(O)c2ccc(F)cc2)CC1 (stereo not given)
inactive: [1] -0.0791 | [2] 0.299 | [3] 0.282 | [4] 0.453 | [5] 0.032
